# Compound activity from PubChem.
# Cycloheximide cs: counter-screen hit for Shiga toxin inhibitors, cycloheximide; cell reporter, cycloheximide protein synthesis inhibition counterscreen; 300,000 tested, 12% active; max response, %; in the data active = max response mostly above about 13%, no sharp cut-off; inactive = mostly below about 14%; also: read at 38.3 µM for the half of the compounds with a filed dose
# Shiga toxin inh: Shiga toxin inhibition. AID 2315. inhibition, % at 38.7 µM. 290,000 tested, 9.2% active. Vero cells, Shiga toxin protein synthesis inhibition reporter; in the data active = inhibition mostly above about 28%, no sharp cut-off; inactive = mostly below about 43%
# Tb PYK inh: blocks Trypanosoma brucei pyruvate kinase; Q57TT1; 410,000 tested, 0.12% active; Potency, µM (titrated, usually from 76.8 µM), most hits filed as inhibitors; TbPYK enzyme, Kinase-Glo Plus ATP luminescence, 45 min; also: nearly all actives have a fitted effect of over 50% in size
#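 In this concentration-response screen, enzyme-free wells defined baseline while DMSO plates tracked drift. Each reaction combined TbPYK, substrate, compound and 130 uM ADP for 45 min at room temperature. Kinase-Glo Plus luminescence gave the signal.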
# LmPK inh: inhibitors of Leishmania mexicana pyruvate kinase | Q27686 | purified LmPK, Kinase-Glo ATP luminescence, 1 h | Potency, µM (doses to about 57.5 µM), actives largely listed as inhibitors | 290,000 tested, 0.37% active | AID 1721
#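 ATP generated from ADP (0.1 mM) and PEP (0.5 mM) by 0.1 nM LmPK over 1 h at room temperature (pH 7.2 imidazole buffer) was detected by coupled luciferase luminescence. Values were normalized to uninhibited and no-enzyme wells.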
# Sm TGR inh: inhibitors of Schistosoma mansoni thioredoxin glutathione reductase | Q962Y6 | purified TGR, DTNB reduction, TNB absorbance 405 nm | Potency, µM (top dose mostly 114 µM), usual class: inhibitors | 360,000 tested, 3% active; also: nearly all actives have a fitted effect of over 60% in size
#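 Kinetic colorimetric format: TGR-catalysed, NADPH-driven DTNB reduction monitored via TNB absorbance. Enzyme dispensed at 20 nM; compound exposure 15 min at room temperature before reaction start.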
# FBPA Giardia inh: inhibitors of Giardia lamblia fructose-1,6-bisphosphate aldolase | A8B2U2 | 290,000 tested, 0.71% active | purified Giardia FBPA | Potency, µM (series often up to 59.6 µM), hits mostly inhibitors | AID 2451; also: nearly all actives have a fitted effect of over 55% in size
# Target sequence (A8B2U2 whole entry, looked up): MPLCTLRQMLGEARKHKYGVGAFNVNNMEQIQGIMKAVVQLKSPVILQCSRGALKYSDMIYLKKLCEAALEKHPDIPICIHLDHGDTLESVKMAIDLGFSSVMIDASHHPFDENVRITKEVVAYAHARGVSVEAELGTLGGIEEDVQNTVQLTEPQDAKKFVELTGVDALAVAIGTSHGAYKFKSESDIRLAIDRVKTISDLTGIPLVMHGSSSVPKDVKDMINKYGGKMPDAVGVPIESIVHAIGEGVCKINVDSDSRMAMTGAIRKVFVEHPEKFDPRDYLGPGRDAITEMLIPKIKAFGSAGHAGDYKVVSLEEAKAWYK
#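 Giardia FBPA (40 nM reagent) was preincubated 10 min at RT with compound (up to 57.5 uM final), then substrate plus GAPDH/TPI/NAD/arsenate coupling system with diaphorase/resazurin was added; resorufin fluorescence (525/598 nm) was read after 20 min.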
# A number is an active result; – = inactive; ? = inconclusive; · = no result shown; [ ] = dose if it differs, or a comment. The full list was thinned out, with hits kept by preference. Unless noted, calls follow the shape of the dose curve; as a rule, active = well fitted curve in the direction sought with a large enough effect; inconclusive = small, poorly fitted or top-dose-only effect, or another doubt; inactive = no such curve, though single readings can be large; an effect the other way counts as inactive or inconclusive.
SMILES,Cycloheximide cs,Shiga toxin inh,Tb PYK inh,LmPK inh,Sm TGR inh,FBPA Giardia inh
Cc1ccc(C)c(-c2nc3ccc(N)cc3[nH]2)c1,14.2,–,–,–,–,–
COC(=O)C1=C(O)/C(=C\c2ccc(OCC(=O)Nc3ccccc3)cc2)N=C1C,–,–,–,–,–,·
CN(Cc1ccccc1)C(=O)c1ccccc1NC(=O)C1=CSCCO1,–,–,–,–,–,·
Cc1ccc(C2C(C(=O)c3sc(C)nc3C)=C(O)C(=O)N2CCN(C)C)o1 (configuration not stated),–,–,–,–,45µM,–
COc1ccc(-c2csc(-c3[nH]cnc3N)n2)cc1,28.3,86.2,–,–,–,–
N#C/C(=C\c1cccnc1)C(=O)Nc1ccccc1,18,–,–,–,–,–
Cc1cc(NC(=O)COC(=O)CNS(=O)(=O)c2c(F)cc(F)cc2Br)no1,·,·,–,·,·,·
NC(=O)N/N=C/c1ccc(-c2cccc(C(F)(F)F)c2)o1,–,38,–,–,–,–
O=C(Cn1cnc2ccccc2c1=O)c1ccc(Cl)cc1,44,120,–,–,–,–
Cc1ccc(S(=O)(=O)/N=C(/Sc2ccccc2C(=O)O)c2ccccc2)cc1,–,–,–,–,35.5µM,·
COc1ccc(-c2cc(C(=O)NC3CCCC3)no2)cc1OC,24.5,26.1,–,–,–,–
Cc1ccc(C)c(CN2C(=O)c3ccccc3S(=O)c3ccc(C(=O)N4CCCCC4)cc32)c1 (configuration not stated),·,·,–,·,–,·
CN(C)c1ccc(C(=C2C=CC(=[N+](C)C)C=C2)c2ccc(N(C)C)cc2)cc1,·,·,?,·,·,16µM
O=C(Nc1ccccn1)c1cccs1,52,76,?,?,–,–
O=C(CCc1nnc(CCCc2ccccc2)o1)NCCc1ccco1,43,74,–,–,–,–
CC12CN3CC(C)(CN(C1)C3c1ccc3ccccc3c1O)C2=O (configuration not stated),–,–,–,–,–,13µM
COc1ccccc1Oc1ncnc2c1cnn2-c1ccccc1,43,117,–,–,–,–
CC(=O)c1sc(NC(=O)C(C)Oc2ccc3c(C)cc(=O)oc3c2)nc1C (configuration not stated),–,–,–,–,–,·
CC1(C)CC(=O)c2cc(-c3nc(-c4ccc(Cl)cc4)cs3)c(=O)n(-c3cccc(F)c3)c2C1,·,·,–,·,–,·
CCc1ccc(C(=O)COC(=O)C(NC(=O)C2CCC(C)CC2)C(C)C)cc1 (configuration not stated),·,·,–,·,–,·
CCOC(=O)Cc1csc(NS(C)(=O)=O)n1,–,–,–,–,–,–
COc1ccc(S(=O)(=O)N2CCC(C(=O)NC(C)c3ccccc3)CC2)cc1 (configuration not stated),·,·,–,·,–,·
COc1ccccc1-c1ccc(SCc2ccccc2)nn1,38,76,–,–,–,–
Cc1cc(C)nc(NC(=O)Nc2ccc3c(c2)OCO3)c1,47.2,64.6,–,–,–,–
Cc1ccc(-c2c(C3C4C=CCC(C)C4C(=O)N3Cc3ccccc3)ccc3ccccc23)cc1 (configuration not stated),–,–,·,·,·,–
SMILES,Cycloheximide cs,Shiga toxin inh,Tb PYK inh,LmPK inh,Sm TGR inh,FBPA Giardia inh
C=CCNc1oc(-c2ccc(Cl)cc2)nc1C#N,·,·,–,·,·,·
Clc1cccc(Cl)c1CSc1nnc2ccccn12,–,–,–,–,–,–
CCCCCCCCCCCCCCCCCCCCCCCCCCCCCC,–,–,·,·,·,–
Cc1ccc(C)n1-c1ccc(-c2ccnc(N)n2)cc1,24,–,–,–,25µM,–
O=C(c1ccco1)N(CCCN1CCOCC1)c1nc(-c2ccc(F)cc2)cs1,–,–,–,–,–,–[12.9 µM]
C/C(=C(/CCO)SS/C(CCO)=C(\C)N(C=O)Cc1cnc(C)nc1N)N(C=O)Cc1cnc(C)nc1N,·,·,–,·,·,·
c1cncc(CN=C2Nc3ccccc3CS2)c1,–,–,–,–,–,–
Nc1ccc(NC(=O)NC2CCCCC2)cc1,38,61,–,–,–,–
COc1cccc2sc(N(Cc3cccnc3)C(=O)C3CCCCC3)nc12,·,·,–,·,–,·
COC(=O)C1=C(C(=O)OC)[C@@H]2N(Cc3ccccc3)c3ccccc3[C@@]23C[C@@H](C(=O)OC)N(S(=O)(=O)c2ccc(OC)cc2)C3=N1,·,·,·,–[11.5 µM],·,–[12.9 µM]
C[C@@H]1CC2OC(=O)[C@@]3(C)C(=O)CC[C@@](C)(C23)[C@@]1(O)CCc1ccoc1 (some centres not stated),26,–,–,–,–,–
COc1ccc(Cn2cc(C(=O)c3ccc(C)c(C)c3)c(=O)c3ccccc32)cc1,·,·,–,·,–,·
C/C(Cl)=C/Cc1c(C)[nH]c2c(ccc3ccccc32)c1=O,–,–,–,–,–,–
NC(=O)CCC1NC(=O)C(Cc2ccccc2)NC(=O)C(Cc2ccc(O)cc2)NC(=O)CCSSCC(C(=O)N2CCCC2C(=O)NC(CCCN=C(N)N)C(=O)NCC(N)=O)NC(=O)C(CC(N)=O)NC1=O (configuration not stated),·,·,–,·,·,·
Cc1ccc(-c2nnn(CCC(=O)NC3CCCC3)n2)cc1,17.0,–,–,–,–,–
CCn1c(SCC(=O)N/N=C/c2ccc(C)o2)nnc1-c1ccc(C)cc1,–,–,–,–,–,–
CCN1C[C@@H]2[C@@H]3C(=O)N(C)C(=O)[C@@H]3[C@](C)(C1=O)N2C(=O)c1ccc(Cl)c(Cl)c1,·,·,–,·,·,·
N#C/C(=C1/CCCCCN1)c1nc2ccccc2[nH]1,122.5,43.5,–,–,–,–
CC1=C(C(=O)Nc2cccc(C(=O)NCc3ccc(F)cc3)c2)SCCO1,–,–,–,–,–,·
Cn1c(=O)c2c(nc(Br)n2CCCc2ccccc2)n(C)c1=O,–,–,–,–,–,–
COC(=O)c1ccc(OCC(O)CNCC(c2ccc(OC)cc2)N(C)C)c(OC)c1 (configuration not stated),–,52.3,–,–,–,–
COc1ccc(/C=N/n2cnnc2SCCO)cc1OC,–,–,–,–,?,–
COc1ccc(C(=O)NCc2nnc(SCC(=O)Nc3ccccc3)n2-c2ccccc2)cc1,·,·,–,·,–,·
CC1=CC(=O)C(C(C)C)=C/C1=N/OS(=O)(=O)c1ccccc1,–,–,–,–,25µM,20µM
NS(=O)(=O)c1ccc(NC(=S)Nc2ccc(S(=O)(=O)N3CCCC3)cc2)cc1,–,–,–,–,25.1µM,–
SMILES,Cycloheximide cs,Shiga toxin inh,Tb PYK inh,LmPK inh,Sm TGR inh,FBPA Giardia inh
CCOC(=O)CCc1c(C)nc2cc(-c3ccc(Cl)cc3)[nH]n2c1=O,–,–,–,–,–,–
CC(=O)c1cc(-c2ccccc2)n(CCC(=O)Nc2cc(C)cc(C)c2)c1C,·,·,–[15.4 µM],·,–,·
Nc1c(-c2cccc(Cl)c2)cnc2c(-c3ccccc3)cnn12,45,64,–,–,–,–
CC(=O)n1nc(-c2ccccc2)nc1NCc1ccc(N(C)C)cc1,44.8,67.6,–,–,·,–
C=CCc1cc(/C=C2/NC(=O)NC2=O)cc(OCC)c1O,–,–,–,–,50µM,–
Cc1nn(CC(=O)N2CCN(c3ccccc3)CC2)c(=O)c2cc3sccc3n12,·,·,–,·,–,·
COc1ccc2c(c1)CC(C(=O)NCCN1CCN(c3cccc(Cl)c3)CC1)CO2 (configuration not stated),·,·,–,·,–,·
COc1ccccc1NC(=O)CSc1nnc(-c2ccco2)o1,–,–,–,–,–,–
N#CC1=C(N)Oc2n[nH]c(-c3cccs3)c2C1c1ccco1 (configuration not stated),–,–,–,–,31.6µM,?
